PubChem BioAssay (NCI)
The panel holds about 83,000 compounds, 20% with a hit somewhere; the sample as a whole holds those more often.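 For each line, cells grew in 96-well plates with the test compound present at a single concentration for 48 hours.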 Unmarked numbers belong to inactive results. Activity calls are given as the source filed them. The calls were made as follows: active = growth percent below 10; inactive = the rest.

The molecules below were run on MDA-MB-231 breast (assay: NCI-60 one-dose screen, 48 h (100 = growth as untreated, 0 = no growth, -100 = all killed)). Settings: 10 µM unless noted.

Compound	growth
Nc1ncn([C@@H]2O[C@H](CO)[C@@H](O)C2(F)F)c(=O)n1	80%
CCOC(=O)c1cc(C(=O)c2ccc(Br)cc2)n2cc(C)cc(C)c12	79.8%
Nc1nc2c(c3cnccc13)C(c1cccc(Br)c1)Cc1cnccc1-2 (configuration not stated)	4.34% (active)
O=C1/C(=C\c2cn(-c3nc(N4CCOCC4)nc(N4CCOCC4)n3)c3ccccc23)c2ccccc2N1c1c(Cl)cccc1Cl	76.9%
COc1cc2ncnc(-n3ncc4cc(NC(=O)Nc5ccc(Cl)c(C)c5)ccc43)c2cc1OC	98.9%
CC1=C[C@@H]2c3c(c(O)c(O)c4oc5cc(O)cc(O)c5c(=O)c34)[C@@H](c3cc(O)c(O)c4oc5cc(O)cc(O)c5c(=O)c34)[C@@H]2C(C)(C)C1	-38.2% (active)
N=C(N)c1ccc(-c2ccc(-c3cc(Cl)cc(Cl)c3)s2)cc1	-78.4% (active)
COc1cc2ncnc(-n3ncc4cc(NC(=O)Nc5ccc(Cl)c(Cl)c5)ccc43)c2cc1OC	-74.3% (active)
COC1=CC(c2ccc[nH]2)=N/C1=C\c1[nH]c(C)c(C(=O)CCCCC(=O)NC(C)(C)C)c1C	-19.2% (active)
CC1=NN(c2cccc(Cl)c2)C(=O)/C1=C\c1cn(-c2nc(N3CCOCC3)nc(N3CCOCC3)n2)c2ccccc12	112%
O=C(Nc1ccccc1)Nc1ccc(Nc2ncnc3sc4c(c23)CCCC4)cc1	91.7%
O=c1c(N=Nc2nccs2)c(-c2ccccc2)[nH]n1-c1nc(-c2ccccc2)cs1	53.1%
CCOP1(=O)CC(C)=C(Cl)C(P(=O)(O)O)C1 (configuration not stated)	100%
Cc1ccc(OCCn2ccc(=O)n(CCOc3ccc(Cl)cc3C(=O)c3cc(C)cc(C)c3)c2=O)cc1	46.8%

What follows are molecules tested on RXF 393 renal in the same assay as above. Settings: 10 µM unless noted.

Compound	growth
C/C(CCC(=O)O)=N/Nc1ccc([N+](=O)[O-])cc1	99.4%
Nc1nc2c(c3ncncc13)C(c1cccc(C(F)(F)F)c1)Cc1ncncc1-2 (configuration not stated)	6.31% (active)
COc1ccc(-c2nc(SCC(C)C)nc(Nc3ccc([N+](=O)[O-])cc3)c2C#N)cc1	107%
Cn1c2c(cc(S(=O)(=O)c3ccccc3)c1=O)CCc1c-2cnn1-c1ccc(Cl)cc1	2.65% (active)
Nc1nc2c(c3cnccc13)C(c1cccc(Cl)c1)Cc1cnccc1-2 (configuration not stated)	7.47% (active)
CCCCCSc1ccc2nc(NC(=O)OCCC)sc2c1	28.8%
CCCCCSc1ccc2nc(NC(=O)OCC)sc2c1	7.13% (active)
Cc1c(Cc2ccccc2)c(=O)oc2c(C)c(OCc3n[nH]c(=S)o3)ccc12	98.8%
CCOC(=O)c1c(C)oc2ncnc(Nc3ccc(C(=O)NCCc4ccccc4)cc3)c12	71.8%
COc1cc(/C=C/C(=O)c2ccc(F)cc2)ccc1OCCCCOc1cc2c(cc1OC)C(=O)N1CCCC1C=N2 (configuration not stated)	-71.6% (active)
O=C(CCCC(=O)Nc1ccc(Cn2nnc3cc(Cl)c(Cl)cc32)cc1)Nc1ccc(CN2N=NC3C=C(Cl)C(Cl)=CC32)cc1 (configuration not stated)	93.7%
O=C1Nc2ccccc2/C1=C/c1cn(CC(O)Cn2cc(/C=C3\C(=O)Nc4ccccc43)c3ccccc32)c2ccccc12 (configuration not stated)	-90.8% (active)
COc1cc2ncnc(Nc3ccc4c(cnn4C(=O)Nc4ccccc4)c3)c2cc1OC	87.3%
Cc1nnc(/N=C2\NC(=O)/C(=C/C=C/c3ccccc3)S2)s1	69.2%
COC(c1ccccc1)C(Br)C(=O)c1ccccc1 (configuration not stated)	89.4%
O=C1c2ccccc2CCc2ccccc21	101%
COc1cc2ncnc(-n3ncc4cc(NC(=O)Nc5ccccc5)ccc43)c2cc1OC	-84.3% (active)

Compound	growth
COc1cc(-c2cc3cnccc3c3nc(N)c4ccncc4c23)cc(OC)c1OC	8.24% (active)
COc1cc(OC)c(NC(=O)n2ncc3cc(Nc4ncnc5ccccc45)ccc32)cc1Cl	88.4%
COc1cc(OC)cc(-c2ccc(-c3ccc(C(=N)N)cc3)s2)c1	-94.3% (active)
Nc1ncn([C@@H]2O[C@H](CO)[C@@H](O)C2(F)F)c(=O)n1	45%
CCOC(=O)c1cc(C(=O)c2ccc(Br)cc2)n2cc(C)cc(C)c12	64.2%
Nc1nc2c(c3cnccc13)C(c1cccc(Br)c1)Cc1cnccc1-2 (configuration not stated)	7.59% (active)
O=C1/C(=C\c2cn(-c3nc(N4CCOCC4)nc(N4CCOCC4)n3)c3ccccc23)c2ccccc2N1c1c(Cl)cccc1Cl	-10.8% (active)
COc1cc2ncnc(-n3ncc4cc(NC(=O)Nc5ccc(Cl)c(C)c5)ccc43)c2cc1OC	99.4%
N=C(N)c1ccc(-c2ccc(-c3cc(Cl)cc(Cl)c3)s2)cc1	-90.2% (active)
COc1cc2ncnc(-n3ncc4cc(NC(=O)Nc5ccc(Cl)c(Cl)c5)ccc43)c2cc1OC	-86.7% (active)
COC1=CC(c2ccc[nH]2)=N/C1=C\c1[nH]c(C)c(C(=O)CCCCC(=O)NC(C)(C)C)c1C	-47.1% (active)
CC1=NN(c2cccc(Cl)c2)C(=O)/C1=C\c1cn(-c2nc(N3CCOCC3)nc(N3CCOCC3)n2)c2ccccc12	115%
O=C(Nc1ccccc1)Nc1ccc(Nc2ncnc3sc4c(c23)CCCC4)cc1	102%
O=c1c(N=Nc2nccs2)c(-c2ccccc2)[nH]n1-c1nc(-c2ccccc2)cs1	65.2%
CCOP1(=O)CC(C)=C(Cl)C(P(=O)(O)O)C1 (configuration not stated)	96%
Cc1ccc(OCCn2ccc(=O)n(CCOc3ccc(Cl)cc3C(=O)c3cc(C)cc(C)c3)c2=O)cc1	41.5%
